Measured values as given in PubChem BioAssay (Tox21).
Results filed as inconclusive are left out. Values without a mark were called inactive. The source made the active and inactive calls. Calls come from the whole dose curve; as a rule, active = well fitted cell-killing curve with a large enough effect in the repeat runs; inconclusive = weak or mixed curves, or effect the other way; inactive = flat fitted curve, though single readings scatter.

assay: cAMP Responsive Elements (CRE) small molecule antagonists, cell-based qHTS assay: qHTS cell viability counter screen (AID 2060913); settings: CRE-bla HEK293T viability, CellTiter-Glo luminescence, 5 h; series mostly up to 92.4 µM; viability change, negative = cytotoxic: at the top concentration; note: nearly all actives have a fitted effect of over 40% in size
In short: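 Cytotoxicity read in the same wells as the CRE-bla HEK293T antagonist assay: after 3 h compound with 0.25 uM NKH477 final and 2 h beta-lactamase substrate, CellTiter-Glo luminescence measured.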
% is set by controls: 0 for no effect and ±100 for the full control effect; potency is the fitted concentration of half-maximal effect.

| SMILES | viability change, negative = cytotoxic | Potency |
| --- | --- | --- |
| CCC[CH2][Sn]([CH2]CCC)([CH2]CCC)[CH2]CCC | -26% | – |
| Nc1c(Cl)c(F)nc(OCC(=O)O)c1Cl | -6.16% | – |
| NC(=O)c1cc([N+](=O)[O-])cc([N+](=O)[O-])c1 | 0.273% [at 42.5 µM] | – |
| CC1(C)C(C(=O)OC(C#N)c2cccc(Oc3ccccc3)c2)C1(C)C (centres undefined) | – | inactive |
| O=C(Nc1ccc(F)cc1F)c1cccnc1Oc1cccc(C(F)(F)F)c1 | -1.94% | – |
| O=C(O)[C@H](O)[C@@H](O)C(=O)O | 4.78% | – |
| CCN(CCO)CCn1c(Cc2ccccc2)nc2c1c(=O)n(C)c(=O)n2C | -1.53% [at 42.5 µM] | – |
| C[C@]12CC[C@@H]3c4ccc(OC(=O)N(CCCl)CCCl)cc4CC[C@H]3[C@@H]1CC[C@@H]2O | -0.486% [at 42.5 µM] | – |
| C=CCSSCC=C | -1.72% | – |
| [Cl][Sn]([Cl])([Cl])[Cl] | 0.451% | – |
| CO/C=C(/C(=O)OC)c1ccccc1Oc1cc(Oc2ccccc2C#N)ncn1 | – | 65.2 µM (active) |
| O=C(Nc1ccccc1)Nc1cnns1 | -10.4% | – |
| CCCCCCCCCC(CC)c1ccc(S(=O)(=O)O)cc1 (centres undefined) | – | inactive |
| Nc1cc(Cl)cc(C(=O)O)c1Cl | – | inactive |
| CCCCOC(=O)c1ccccc1C(=O)O | 5.85% | – |
| CC(C)[C@H](C(=O)O[C@H](C#N)c1cccc(Oc2ccccc2)c1)c1ccc(Cl)cc1 | -14.6% | – |
| c1ccc(N=Nc2ccccc2)cc1 | – | inactive |
| CN1C(=O)[C@@H](NC(=O)c2cc3ccccc3[nH]2)N=C(c2ccccc2)c2ccccc21 | -0.369% [at 42.5 µM] | – |
| COP(N)(=S)Oc1ccccc1C(=O)OC(C)C (centres undefined) | 7.77% | – |
